# Laboratory results published in publication PMC5540273 (PLoS ONE, 2017).
# Tested on: PAK7
# Settings: concentration: 1 μM, replicates: in singlicate; n = 1
# 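Also: KINOMEscan kinase panel screen.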
row,SMILES,%Inh
1,CCn1c(-c2ccoc2)nc2cnccc21 [SB-733887],0%
2,CCS(=O)c1ccc(-c2coc3ccc(-c4nnc(C)o4)cc23)cc1 (stereo not shown),0%
3,Nc1ncnc2c1ncn2-c1ccc(Cl)cc1 [AH2635],6%
4,O=c1cc(N2CCOCC2)nc2n(Cc3ccc(F)c(Cl)c3)ccn12 [GSK2297099],11%
5,COc1ccc(CNC(=O)NC2CCN(c3ccnc(Nc4ccc(F)cc4)n3)C2)cc1 (stereo not shown) [GSK1379706],3%
6,COc1cc(Nc2ccnc3ccc(C(F)(F)F)cc23)cc(OC)c1OC [GW577382],7%
7,O=C(Nc1n[nH]c2nc(-c3ccccc3)c(Br)cc12)C1CC1 [SB-708998],0%
8,Nc1n[nH]c2nnc(-c3ccccc3)c(-c3ccccc3)c12 [GW554060],0%
9,CCc1nc(-c2cccc(C)c2)c(-c2ccncc2)s1,0%
10,O=C(NCCNc1ccnc(Nc2ccc(F)cc2)n1)Nc1ccc2c(c1)OCO2 [GSK1379882],7%
11,Fc1cccc(CSc2nnc(-c3ccc4c(c3)CCO4)o2)c1,5%
12,Cn1c(=O)c(F)c(Nc2ccc(I)cc2F)c2c(=O)n(OC[C@H](O)CO)cnc21,0%
13,COc1cc(Nc2nccc(N3CCC(NC(=O)C4COc5ccccc5O4)C3)n2)cc(OC)c1OC (stereo not shown) [GSK1379761],3%
14,CCC(=O)c1c(-c2ccccc2)c2cc(Cl)ccc2c(=O)n1Cc1cc(S(C)(=O)=O)n(CCC(C)(C)O)n1,2%
15,Nc1ncnc2c1ncn2-c1cccc(F)c1 [SKF-97560],3%
16,CCCNC(=O)Nc1ccc(Oc2ncnc3ccn(C)c23)cc1,5%
17,COc1ccc(Nc2nccc(N3CCC(NS(=O)(=O)c4ccc(NC(C)=O)cc4)C3)n2)cc1 (stereo not shown) [GSK1379729],0%
18,COc1cc2ncn(-c3cc(OCc4ccncc4Br)c(C(N)=O)s3)c2cc1OC [GW854278],16%
19,CN1C(=O)C(Nc2cc(Cl)c(O)c(Cl)c2)=C(c2ccc(Cl)cc2)C1=O [SB-404321],5%

row,SMILES,%Inh
1,CCC(=O)c1c(-c2ccccc2)c2cc(Cl)ccc2c(=O)n1Cc1cc(S(C)(=O)=O)n(CC(F)F)n1,0%
2,O=C1NC(=O)C(c2ccccc2)=C1Nc1cccc(O)c1 [SB-390534],0%
3,Cc1cccc(-c2cc(-c3c[nH]nc3-c3ccccn3)ccn2)c1 [GW679395],0%
4,Nc1nc(N)c2nc(-c3ccccc3)[nH]c2n1 [SKF-12778],5%
5,COc1ccc(-n2cnc3c(N)ncnc32)cc1 [SKF-97236],0%
6,COc1cccc(-n2cnc3c(N)ncnc32)c1 [SKF-97416],1%
7,FC(F)(F)c1ccc(-c2ncn(CCCN3CCOCC3)c2-c2ccncc2)cc1 [SB-217780],0%
8,Cc1nnc(-c2ccc3ncn(-c4ccc(S(C)=O)cc4)c3c2)o1 (stereo not shown),2%
9,COC(=O)c1c(-c2ccccc2)c2cc(Br)ccc2c(=O)n1Cc1ccc(NC(=O)CCC(=O)O)cc1,2%
10,Cl.c1ccc(Cn2cnc3cc(Nc4ncnc5ccccc45)ccc32)cc1 [GW272142],9%
11,Cc1ccc(-c2ccc3c(ccc4sc5c(c43)NC[C@@H](C)N=C5N(C)C)n2)cn1,10%
12,CN1C(=O)C(Nc2ccccc2)=C(c2ccccc2)C1=O [SB-300079],0%
13,COc1cc2nccc(Nc3ccc(OCc4ccc(NC(C)=O)cc4)cc3)c2cc1OC.Cl [GW440135],0%
14,COc1cc2ncn(-c3cc(OCCCc4ccccc4)c(C(N)=O)s3)c2cc1OC [GSK205189],0%
15,Cc1nnc(-c2ccc(C)c(-c3ccc(C(=O)O)cc3)c2)o1 [GW608005],0%
16,O=C(Nc1n[nH]c2cc(-c3ccccc3F)ccc12)C1CC1 [SB-733371],9%
17,CCC(=O)c1c(-c2ccccc2)c2cc(Cl)ccc2c(=O)n1Cc1cc(C(=O)NC2CC2)n(C)n1,0%
18,CCC(=O)c1c(-c2ccccc2)c2cc(Cl)ccc2c(=O)n1Cc1ccc(C(=O)O)cc1,0%
